Test results taken from PubChem BioAssay (NCI).
The panel holds about 83,000 compounds, 20% with a hit somewhere; the sample as a whole holds those more often.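 For each line, cells grew in 96-well plates with the test compound present at a single concentration for 48 hours.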 Values without a mark were called inactive. The source made the active and inactive calls. The calls were made as follows: active = growth percent below 10; inactive = the rest.

Columns and labels:
Assay in all cases: NCI-60 one-dose screen, 48 h (100 = growth as untreated, 0 = no growth, -100 = all killed)
SK-MEL-2 melanoma = details: 10 µM
EKVX NSCLC = details: 10 µM
SN12C renal = details: 10 µM
UO-31 renal = details: 10 µM
TK-10 renal = details: 10 µM unless noted
ACHN renal = details: 10 µM
A498 renal = details: 10 µM
CCRF-CEM leukemia = details: 10 µM
MOLT-4 leukemia = details: 10 µM
CAKI-1 renal = details: 10 µM

Structure (SMILES) | growth (SK-MEL-2 melanoma) | growth (EKVX NSCLC) | growth (SN12C renal) | growth (UO-31 renal) | growth (TK-10 renal) | growth (ACHN renal) | growth (A498 renal) | growth (CCRF-CEM leukemia) | growth (MOLT-4 leukemia) | growth (CAKI-1 renal)
Cc1cc(Cc2cc(C)c(N)cc2N)c(N)cc1N | 96.7% | 109% | 88.3% | 77.2% | 146% | 98.8% | 98.8% | 96.8% | 73.2% | –
CC1(C)/C(=C\CO)C2CCC1C2 (stereo not drawn) | 105% | 113% | 99.4% | 78.5% | 89.7% | 112% | – | 92.3% | 107% | 102%
C#C[C@H]1CCCCCC1O (stereo partly drawn) | 101% | 104% | 101% | 97.1% | – | 116% | 99.3% | 97.1% | 98.4% | 101%
Cc1nc2ccccc2c(C(=O)O)c1O | 313% | 103% | 98.3% | 91.2% | 113% | 97.8% | 117% | 121% | 132% | –
OCC(O)C(O)C(O)C(O)/C=N/O (stereo not drawn) | 107% | 105% | 106% | 98.4% | – | 112% | 102% | 81.6% | 82.7% | 104%
CCOC(=O)CSc1c([N+](=O)[O-])ncn1C | 95.4% | 95.6% | 102% | 89.8% | 94.2% | 101% | 114% | 94.8% | 94.8% | –
O=S(=O)(O)c1ccc(O)c2ccccc12 | 97.2% | 88.9% | 103% | 77.7% | – | 100% | 112% | 99.4% | 95.4% | 68.5%
O=[N+]([O-])c1ccc(CO)cc1 | 118% | 101% | 106% | 93.5% | – | 111% | 110% | 105% | 100% | 102%
CCN=c1cc2sc3cc(NCC)c(C)cc3nc-2cc1C | 26.5% | -7.52% (active) | -83.1% (active) | 40.5% | – | 53% | 47.7% | 14% | 8.77% (active) | -56% (active)
Cc1ccc(Cl)cc1NC(=O)N(C)CCO | 97.4% | 116% | 105% | 76% | 126% | 103% | 111% | 98.7% | 97.5% | –
O=C(O)c1cc([N+](=O)[O-])ccc1Cl | 97.3% | 118% | 95.6% | 79.9% | – | 105% | 106% | 114% | 73.2% | 101%
C[N+](C)=c1ccc2nc3c(cc(Nc4ccccc4)c4ccccc43)oc-2c1 | 10.9% | 90.2% | 79.9% | 59.1% | 106% | 82.1% | 51% | 57.8% | 38% | –
COc1ccc2c(NCCCCCCCCNc3c4ccccc4nc4cc(OC)ccc34)c3ccccc3nc2c1 | -67.3% (active) | -79.6% (active) | -92.7% (active) | -76.2% (active) | – | -100% (active) | -88.6% (active) | -42.4% (active) | -85.7% (active) | -100% (active)
COc1cc(C2NC(=O)C(C#N)=C(Nc3cccc(C)c3)S2)ccc1O (stereo not drawn) | 123% | 94.9% | 90.3% | 94.8% | 106% | 101% | 112% | 76% | 93% | –
C=CCNC(=O)c1ccc(OC)cc1 | 97.6% | 109% | 99.1% | 74.7% | 120% | 106% | 133% | 98.4% | 102% | –
CCOC(=O)c1coc(C(=O)OCC)c1C(=O)OCC | 126% | 100% | 112% | 96.5% | 118% | – | 92.2% | 112% | 98.6% | 102%
CCCCOC(=O)c1ccc(C(C)C)cc1 | 99.7% | 91.7% | 102% | 91.7% | – | 104% | 87% | 112% | 83.3% | 96.7%
O=C(CS)Nc1ccc2ccccc2c1 | 116% | 119% | 101% | 88.7% | 128% | 93.6% | 98.8% | 81.1% | 84.5% | –
NC(N)=Nc1cc2ccccc2c2ccccc12 | 108% | 83.9% | 80.5% | 57% | 105% | 72.3% | 59.3% | 40.5% | 41.6% | –
COc1ccccc1N=Nc1c(O)ccc2cc(S(=O)(=O)O)ccc12 | 96.4% | 95.2% | 102% | 84.7% | 113% | 98.1% | – | 105% | 104% | –
CC(=O)/C(Cc1ccccc1)=N/O | 99.7% | 92.4% | 105% | 96.2% | – | 98.6% | 75.6% | 99% | 85% | 100%
CCOC(=O)c1cc(/C=C/c2ccc(Cl)cc2Cl)on1 | 109% | 45.2% | 70.8% | – | 155% | 2.04% (active) | 133% | 19% | 32.5% | 42.9%
COc1ccc2c(c1)CCc1c-2n[nH]c1-c1[nH]nc2c1CCc1cc(OC)ccc1-2 | 61.7% | 59.8% | 91.6% | – | – | 57.8% | 109% | 41.8% | 50.4% | 53.2%
CCCCCCCCCCCCCC(=O)Oc1ccc[nH]c1=O | 115% | 83.4% | 98.1% | – | 84.2% | 110% | 94.5% | 75.5% | 98.6% | 84.5%
CC(C)C1CCCCC1O (stereo not drawn) | 107% | 81.9% | 102% | – | – | 93.5% | 97.2% | 99.3% | 148% | 101%
O=C(Cc1nc2ccc([N+](=O)[O-])cc2nc1CC(=O)c1cccnc1)c1cccnc1 | 113% | 63.2% | 56.2% | – | 75.5% | 54.1% | 86.9% | 48.7% | 80.8% | 81.5%
CC(C)NC(=O)OCc1c(COC(=O)NC(C)C)c(-c2ccc(Cl)c(Cl)c2)n2c1SCC2 | 37.8% | 62.4% | 36.4% | – | 6.38% (active) | 18.1% | – | 24.9% | 17.1% | -11.5% (active)
c1cc2cccc3c4cccc5cccc(c(c1)c23)c54 | 98.7% | 104% | 98.6% | – | 102% | 102% | 116% | 103% | 105% | –
CC(O)COc1ccc(-c2ccccc2)cc1 (stereo not drawn) | 108% | 93.6% | 101% | – | – | 103% | 78.7% | 95.4% | 121% | 91.9%
CCNCCCCNCCCCNCCCCNCCCCNCC | 97.1% | 76.2% | 115% | – | – | 80.4% | 129% | 128% | 151% | 77.7%
